# Data reported in PubChem BioAssay.
# Values joined by “and” are separate entries in the source; they are usually repeats but may differ in a detail not shown here. Identical values can stand only once. Results filed as inconclusive are left out. For some of these results: Results with a measured potency or affinity are listed apart. Active and inactive are the calls of the source. Unless noted, the limit is not given here; nearly all actives have AC50 up to about 26 µM.
# How the values were obtained:
# [1] = liver-stage malaria parasite growth inhibition, primary screen, cell-based, HepG2, luciferase luminescence, HepG2 viability (AID 624349; in the data active = parasite load remaining mostly below about 12%, no sharp cut-off; inactive = mostly above about 10%;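 also: 100% = mean of DMSO negative control wells on the same plate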); details: P. berghei liver stage in HepG2, luciferase luminescence, concentration not given here; parasite load remaining: stronger effect = lower value; viability: measured here: HepG2 viability without parasites
# [2] = differential killing of epithelial or mesenchymal cells, primary screen, imaging, PC-3E GFP, TEM4-18 mCherry, co-culture (AID 1345086;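 active = compounds killing one labelled cell type while sparing the other, by normalised counts and ratio limits, not self-fluorescent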;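 as to all read-outs here: cells exposed to compound for 72 h before imaging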;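 as to red/green cell ratio (normalised): normalised mesenchymal count divided by normalised epithelial count so high means epithelial killing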); details: imaging cell counts, at 1 µM; for red/green cell ratio (normalised): actives lie on both sides, counts scaled to control wells, 1 = unselective
# [3] = growth inhibition of DIPG glioma cells, dose response, cell-based, SU-DIPG-XIII, MIPE4.0, CellTiter-Glo, qHTS (AID 1347061; cut-off not given, nearly all actives have AC50 up to about 37 µM;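 also: cells exposed to compound for 48 hours before readout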); details: SU-DIPG-XIII viability, CellTiter-Glo ATP luminescence
# [4] = growth inhibition of DIPG glioma cells, dose response, cell-based, JHH-DIPG-1, MIPE4.0, CellTiter-Glo, qHTS (AID 1347062; cut-off not given, nearly all actives have AC50 up to about 27 µM); details: JHH-DIPG-1 viability, CellTiter-Glo ATP luminescence
# [5] = growth inhibition of DIPG glioma cells, dose response, cell-based, SU-DIPG-XIII, MIPE5.0, CellTiter-Glo, qHTS (AID 1347064; cut-off not given, nearly all actives have AC50 up to about 23 µM); details: SU-DIPG-XIII viability, CellTiter-Glo ATP luminescence
# [6] = viability loss in pontine glioma line – cell-based, SU-DIPG-XXV, MIPE5.0, CellTiter-Glo, qHTS, dose response (AID 1347065); details: CellTiter-Glo ATP luminescence;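 also: cells exposed to compound for 48 hours before ATP readout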
# [7] = SU-DIPG-VI glioma cell viability, MIPE4.0 library, CellTiter-Glo luminescence, qHTS (AID 1347066; cut-off not given, nearly all actives have AC50 up to about 30 µM;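 also: cells exposed to compound for 48 hours before readout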); details: CellTiter-Glo ATP luminescence
# [8] = JHH-DIPG-1 glioma cell viability, MIPE5.0 library, CellTiter-Glo luminescence, qHTS (AID 1347067); details: JHH-DIPG-1 glioma viability, CellTiter-Glo ATP luminescence;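 also: cells exposed to compound for 48 hours before readout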
# [9] = SU-DIPG-XXV glioma cell viability, MIPE5.0 library, qHTS (AID 1347068; cut-off not given, nearly all actives have IC50 up to about 30 µM)
# [10] = target: NAD(+) hydrolase SARM1 (Homo sapiens) (UniProt Q6SZW1); assay: SARM1 TIR NADase inhibitors, cell lysate, NAD-Glo luminescence (AID 1508614;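 active = compound whose remaining NAD level is above about 45 nM, limit read from the data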;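 also: higher remaining NAD means stronger inhibition of SARM1 NADase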); details: SAM-TIR HEK293T lysate NADase, at 1 µM, stronger effect = higher value
# [11] = target: Mitogen-activated protein kinase 7 (Homo sapiens) (UniProt Q13164); assay: ERK5 transactivation activators in reporter cells, primary screen, cell-based, HTS (AID 1508626;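 active = luciferase signal above three times the same-plate solvent-only control wells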;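 also: luciferase driven by Gal4-ERK5 fusion binding five Gal4 sites before minimal TATA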); details: HeLa Gal4-ERK5 transactivation, 18 h, at 5 µM, stronger effect = higher value
# [12] = polyglutamine-triggered caspase-3 activation inhibitors, cell-based (AID 1583); details: polyglutamine-induced caspase-3 activation, cell assay; stronger effect = higher value;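 tested at 10 µM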
# [13] = suppressors of polyQ aggregation in yeast, 75Q-TubU reporter (AID 1593); details: Yeast 75Q polyglutamine aggregation reporter
# [14] = rescue of polyQ-huntingtin neuronal dysfunction in worms, whole organism, C. elegans mechanosensory neurons, N-terminal huntingtin (AID 1599); details: touch response, stronger effect = higher value
# [15] = inhibitors of mitochondrial cytochrome c release, biochemical, purified mitochondria (AID 1603); details: stronger effect = lower value;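 also: mouse liver mitochondria challenged with calcium chloride; signal normalized to the plate average as 100%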
# [16] = inhibitors of polyQ protein aggregation (AID 1604); details: polyglutamine-induced protein aggregation inhibition assay; stronger effect = higher value; tested at 2.5 µM
# [17] = enhancers of glutamate uptake in motor neurons, MN-1 cell line (AID 1612); details: MN-1 motor neuron cells, stronger effect = higher value;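 also: tested at 1 µM final; 0% = mean of DMSO vehicle wells on each plate; positive means more glutamate uptake than control and negative means less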
# [18] = suppressors of polyglutamine aggregation in yeast, 75Q-TubH (AID 1616); details: S. cerevisiae 75Q-TubH polyglutamine aggregation suppression; stronger effect = higher value
# [19] = growth inhibition of DIPG glioma cells, dose response, cell-based, SU-DIPG-IV, MIPE4.0, CellTiter-Glo, qHTS (AID 1347063; cut-off not given, nearly all actives have AC50 up to about 30 µM;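 also: compound exposure lasted 48 hours before the viability readout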); details: SU-DIPG-IV viability, CellTiter-Glo ATP luminescence
# [20] = sensitizers of A549 cells to miR-34 induction, primary screen, imaging, A549 dox-inducible miR-34, nuclei and caspase counts (AID 1347080;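 active = compounds whose cell count with miR-34 switched on is under 0.7 times the count with it off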); details: A549 miR-34 inducible, Hoechst nuclei count, 48 h
# [21] = circadian clock period modulators, cell-based, LOPAC library, luminescence reporter (AID 2774; call rule not given here;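 also: values are relative to mean of DMSO wells on each plate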); details: circadian reporter cells, at 7 µM, actives lie on both sides
# [22] = system: Hepatitis C virus NS3 helicase; assay: HCV NS3 helicase inhibitors, primary screen, biochemical, fluorescence polarization, LOPAC1280 library (AID 687035; in the data active = inhibition above about 37%); details: Purified HCV NS3 helicase, Cy5-dT15 ssDNA binding fluorescence polarization; stronger effect = higher value; concentration not given here
# [23] = Cy5 fluorescence quenching or enhancement artefacts, artefact control for HCV NS3 helicase inhibitor project, biochemical, LOPAC1280 (AID 687037; call rule not given here); details: Cy5-DNA-NS3h complex fluorescence interference counterscreen
# [24] = system: Aerobactin synthetase IucA (Klebsiella pneumoniae); assay: IucA aerobactin synthetase inhibitors, biochemical, Tocris library, absorbance (AID 1345561; call rule not given here;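 also: 100% = enzyme without compound and 0% = no enzyme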); details: purified IucA enzyme assay, absorbance (OD) read-out; stronger effect = lower value;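 tested at 8 µM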
# [25] = inhibitors of Cryptococcus chitosan production, flow cytometry, Cibacron Brilliant Red staining (AID 1347148; call rule not given here;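 also: compound exposure lasted three days at 37 degrees C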); details: Cryptococcus neoformans chitosan, stronger effect = lower value; at 10 µM unless noted
# [26] = phospholipid biosynthesis inhibitors in animal cells, primary screen, cell-based, LOPAC library, screen 4 (AID 1347384; call rule not given here); details: phospholipid biosynthesis inhibition screen, at 10 µM
# [27] = survival rescue of mitochondrial mutant cells in low glucose, primary screen, MELAS cybrids, Rieske KO mouse fibroblasts, CellTiter-Glo (AID 1508586;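 active = mean z-score across replicates of 1.96 or higher in either the MELAS or the Rieske mutant cell line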;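 also: z relative to plate mean and SD of compound and empty wells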)
# [28] = viability rescue of complex I mutant cybrids, primary screen, cell-based, galactose medium, ATP luminescence (AID 1645843;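 active = z-score of at least 1.8 in each of two replicates, scored against plate mean and spread of sample wells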;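 also: positive z means more ATP and so rescue of galactose-driven cybrid death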); details: complex I mutant cybrid cells, 72 h, stronger effect = higher value
# [29] = measured here: epithelial PC-3E GFP cell survival
# [30] = measured here: mesenchymal TEM4-18 mCherry cell survival
# [31] = stronger effect = lower value, cell number ratio, induced over uninduced
# [32] = measured here: relative caspase fold change +Dox/-Dox
# [33] = measured here: total cells with miR-34 induction, stronger effect = lower value
# [34] = measured here: total cells without miR-34 induction
# [35] = MELAS cybrid survival, CellTiter-Glo 48 h, stronger effect = higher value
# [36] = Rieske KO mouse fibroblast survival, CellTiter-Glo 72 h
# NAD(+) hydrolase SARM1 (Homo sapiens), sequence (Q6SZW1 whole entry, looked up, the tested form may be a part): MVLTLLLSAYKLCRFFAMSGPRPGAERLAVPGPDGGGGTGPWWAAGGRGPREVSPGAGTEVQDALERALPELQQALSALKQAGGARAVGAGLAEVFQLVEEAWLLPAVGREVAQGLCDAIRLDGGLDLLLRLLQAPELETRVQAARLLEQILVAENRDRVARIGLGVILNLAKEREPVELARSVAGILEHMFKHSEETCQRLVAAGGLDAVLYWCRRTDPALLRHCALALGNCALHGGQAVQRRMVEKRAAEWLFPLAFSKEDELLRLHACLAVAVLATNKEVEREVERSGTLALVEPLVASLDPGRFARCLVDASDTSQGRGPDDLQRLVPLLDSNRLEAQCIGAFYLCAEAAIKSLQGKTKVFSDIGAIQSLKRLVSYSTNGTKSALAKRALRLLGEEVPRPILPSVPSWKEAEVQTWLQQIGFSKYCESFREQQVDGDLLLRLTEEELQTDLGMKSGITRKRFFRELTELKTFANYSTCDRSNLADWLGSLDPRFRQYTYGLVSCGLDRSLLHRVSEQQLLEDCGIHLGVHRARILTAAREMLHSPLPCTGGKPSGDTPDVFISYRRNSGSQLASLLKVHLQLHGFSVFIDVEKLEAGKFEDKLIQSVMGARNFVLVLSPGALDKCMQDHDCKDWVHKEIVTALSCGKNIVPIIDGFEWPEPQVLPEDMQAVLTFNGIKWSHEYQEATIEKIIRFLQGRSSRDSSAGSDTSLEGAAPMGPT
# Mitogen-activated protein kinase 7 (Homo sapiens), sequence (Q13164 whole entry, looked up, the tested form may be a part): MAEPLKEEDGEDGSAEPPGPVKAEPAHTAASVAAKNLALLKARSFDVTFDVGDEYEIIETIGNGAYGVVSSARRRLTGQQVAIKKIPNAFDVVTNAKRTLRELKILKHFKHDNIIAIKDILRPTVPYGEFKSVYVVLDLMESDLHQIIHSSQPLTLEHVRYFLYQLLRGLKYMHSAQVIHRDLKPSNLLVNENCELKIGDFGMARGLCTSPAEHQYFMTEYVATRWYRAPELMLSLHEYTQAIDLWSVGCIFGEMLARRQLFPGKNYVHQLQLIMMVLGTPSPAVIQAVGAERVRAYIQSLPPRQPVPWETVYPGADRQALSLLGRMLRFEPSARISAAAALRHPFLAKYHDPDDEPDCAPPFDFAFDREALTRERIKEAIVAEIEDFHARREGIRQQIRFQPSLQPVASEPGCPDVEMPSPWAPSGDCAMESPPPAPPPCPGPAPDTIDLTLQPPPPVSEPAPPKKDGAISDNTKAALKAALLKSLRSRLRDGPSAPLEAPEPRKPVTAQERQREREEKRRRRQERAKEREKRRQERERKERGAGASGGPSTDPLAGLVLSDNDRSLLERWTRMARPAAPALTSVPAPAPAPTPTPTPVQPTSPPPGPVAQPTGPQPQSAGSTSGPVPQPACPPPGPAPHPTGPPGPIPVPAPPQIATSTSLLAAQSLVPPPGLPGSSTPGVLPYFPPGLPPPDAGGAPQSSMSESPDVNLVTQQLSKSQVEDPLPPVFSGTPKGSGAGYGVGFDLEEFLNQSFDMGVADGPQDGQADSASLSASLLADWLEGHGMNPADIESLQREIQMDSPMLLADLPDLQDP
compound,measurement,setting,value
N[C@@H](CC(=O)N1CCn2c(nnc2C(F)(F)F)C1)Cc1cc(F)c(F)cc1F,parasite load remaining,[1],48.9% (inactive)
same,viability,[1],95.5%
same,red/green cell ratio (normalised),[2],1.25 (inactive)
same,normalised cell number,[2]; [29],0.94
same,normalised cell number,[2]; [30],1.18
same,outcome,[3],inactive
same,outcome,[4],inactive
same,outcome,[5],inactive
same,outcome,[6],inactive
same,outcome,[7],inactive
same,outcome,[8],inactive
same,outcome,[9],inactive
same,remaining NAD,[10],10 nM (inactive)
same,luciferase signal,[11],92 AU (inactive)
Clc1ccc(CCC(Cn2ccnc2)Sc2c(Cl)cccc2Cl)cc1 (centres undefined),red/green cell ratio (normalised),[2],0.84 (inactive)
same,normalised cell number,[2]; [29],1.26
same,normalised cell number,[2]; [30],1.06
same,outcome,[6],inactive
same,outcome,[8],inactive
same,remaining NAD,[10],10 nM (inactive)
C=CC[C@@H]1/C=C(\C)C[C@H](C)C[C@H](OC)[C@H]2O[C@@](O)(C(=O)C(=O)N3CCCC[C@H]3C(=O)O[C@H](/C(C)=C/[C@@H]3CC[C@@H](O)[C@H](OC)C3)[C@H](C)[C@@H](O)CC1=O)[C@H](C)C[C@@H]2OC,inhibition,[12],-0.04%
same,score,[13],-0.08
same,rescue above control,[14],0
same,cytochrome c release ratio,[15],2.76
same,inhibition of aggregation,[16],0%
same,glutamate uptake change,[17],0%
same,aggregation suppression score,[18],0.207
same,parasite load remaining,[1],58.3% (inactive)
same,viability,[1],97.1%
same,red/green cell ratio (normalised),[2],1.19 (inactive)
same,normalised cell number,[2]; [29],0.77
same,normalised cell number,[2]; [30],0.91
same,AC50,[3],23.5 µM (active)
same,AC50,[19],1.18 µM (active)
same,AC50,[6],20.9 µM (active)
same,fold change,[20]; [31],1.03 (inactive) and 0.874 (inactive)
same,fold change,[20]; [32],1.61 and 2.51
same,cell count,[20]; [33],4360 and 8620
same,cell count,[20]; [34],4240 and 9860
same,remaining NAD,[10],10 nM (inactive)
same,luciferase signal,[11],68 AU (inactive)
CC(C)NC[C@H](O)COc1cccc2ccccc12,period change,[21],0.145 h (inactive)
same,parasite load remaining,[1],76% (inactive) and 69.1% (inactive) and 147% (inactive)
same,viability,[1],78.7% and 93.4% and 161%
same,inhibition,[22],-3% (inactive)
same,fluorescence ratio (interference),[23],1 (inactive)
same,red/green cell ratio (normalised),[2],1.36 (inactive)
same,normalised cell number,[2]; [29],1
same,normalised cell number,[2]; [30],1.37
same,remaining activity,[24],97% (inactive)
same,fold fluorescence,[25],1.64 [at 192.8 µM] (inactive)
same,outcome,[26],inactive
same,z-score,[27]; [35],-0.245 (inactive)
same,z-score,[27]; [36],-0.593
same,z-score,[28],-0.055 (inactive) and 0.085 (inactive) and -0.035 (inactive)
N#CC(c1ccc(Cl)cc1)c1c(Cl)cc(-n2ncc(=O)[nH]c2=O)cc1Cl (centres undefined),parasite load remaining,[1],30.6% (inactive)
same,viability,[1],99%
same,red/green cell ratio (normalised),[2],0.84 (inactive)
same,normalised cell number,[2]; [29],1.03
same,normalised cell number,[2]; [30],0.86
same,AC50,[3],23.5 µM (active)
same,outcome,[5],inactive
same,AC50,[7],13.2 µM (active)
same,outcome,[8],inactive
same,fold change,[20]; [31],0.879 (inactive) and 0.842 (inactive)
same,fold change,[20]; [32],1.15 and 1.36
same,cell count,[20]; [33],7450 and 8470
same,cell count,[20]; [34],8480 and 10000
same,z-score,[27]; [35],-0.404 (inactive) and -1.37 (inactive) and -0.711 (inactive)
same,z-score,[27]; [36],0.144 and -0.703 and -0.429
same,remaining NAD,[10],10 nM (inactive)
same,z-score,[28],-0.445 (inactive)
C[C@]12CCC(=O)C=C1[C@@H]1C[C@@H]1C1C2CC[C@@]2(C)C1[C@@H]1C[C@@H]1[C@@]21CCC(=O)O1 (some centres undefined),red/green cell ratio (normalised),[2],0.65 (inactive)
same,normalised cell number,[2]; [29],1.4
same,normalised cell number,[2]; [30],0.91
same,fold change,[20]; [31],1.02 (inactive)
same,fold change,[20]; [32],0.868
same,cell count,[20]; [33],7990
same,cell count,[20]; [34],7840
